Many of the other results were omitted from the sample, so hits are more common in it than they were.
ST2 inh: blocks human ST2 binding to IL-33. Q01638. inhibition, % for hits at 17 µM. AlphaLISA ST2-Fc/biotin-IL-33 interaction, 1 h. hit rate 2.3% among 78,000; in the data active = inhibition above about 30%
Target sequence (Q01638 whole entry, looked up): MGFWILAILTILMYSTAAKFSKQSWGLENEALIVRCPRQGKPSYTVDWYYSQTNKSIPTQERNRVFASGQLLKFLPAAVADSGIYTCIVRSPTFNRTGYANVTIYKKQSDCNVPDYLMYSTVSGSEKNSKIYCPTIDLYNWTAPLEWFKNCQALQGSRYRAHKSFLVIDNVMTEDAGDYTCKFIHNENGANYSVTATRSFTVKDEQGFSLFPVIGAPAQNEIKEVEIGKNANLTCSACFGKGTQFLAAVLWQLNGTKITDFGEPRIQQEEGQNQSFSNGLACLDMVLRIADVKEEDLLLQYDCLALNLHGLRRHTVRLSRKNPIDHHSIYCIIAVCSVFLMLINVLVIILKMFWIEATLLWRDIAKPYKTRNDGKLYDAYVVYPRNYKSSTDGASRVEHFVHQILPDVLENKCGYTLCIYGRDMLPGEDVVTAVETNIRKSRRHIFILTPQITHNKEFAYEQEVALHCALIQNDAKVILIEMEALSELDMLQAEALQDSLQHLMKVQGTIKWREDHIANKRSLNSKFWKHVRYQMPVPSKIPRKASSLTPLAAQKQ
Large screens that a line does not name were inactive.

O=[N+]([O-])c1cccc(CN2CCN(c3ccc(Cl)cc3)CC2)c1	ST2 inh 47%
Cc1cccnc1CC(C)N(C)Cc1cccs1 (centres undefined)	none
CN(C)c1ccc(CN2CC=C(c3ccc(F)cc3)CC2)cc1	ST2 inh 40%
O=C(NC[C@H]1C[C@@H]2CCN1C[C@@H]2CN1CCN(c2ccccn2)CC1)c1ccc(C(F)(F)F)cc1	none
COc1ccc(OC)c(S(=O)(=O)NC[C@H]2C[C@@H]3CCN2C[C@@H]3c2cc(C3CCCCC3)nn2C)c1	none
COc1ccccc1N1CCN(Cc2ccc(Cl)cc2)CC1	none
Fc1ccc(N2CCN(Cc3ccccc3)CC2)cc1	none
COc1ccc(OC)c(CN2CCN(c3ccccc3Cl)CC2)c1	none
O=[N+]([O-])c1cc(Cl)ccc1N1CCN(Cc2ccccc2)CC1	ST2 inh 31%
O=C(NC1(C(F)(F)F)Oc2cc(Cl)c(Cl)cc2O1)N1CCC2(CC1)OCCO2	none
Fc1ccccc1N1CCN(Cc2ccc(Cl)cc2)CC1	none
CC(C)(C)c1ccc(OCCNc2ccc([N+](=O)[O-])c3cccnc23)cc1	ST2 inh 55%
COc1ccc(-c2cc([C@H]3CN4CC[C@H]3C[C@@H]4CNC(=O)Nc3ccc(F)cc3F)n(C)n2)cc1OC	none
N/C(=N/[N+](=O)[O-])Nc1ccc(NC(=O)c2ccc([N+](=O)[O-])cc2)cc1	none
O=C(NCc1ccsc1)c1cn(CC2CCCO2)cc(C(=O)NC2CCCCCCC2)c1=O (centres undefined)	none
COc1cccc(CN2CCN(C)CC2)c1	none
Cn1nc(-c2cccs2)cc1[C@H]1CN2CC[C@H]1C[C@@H]2CNC(=O)Nc1cccc(C#N)c1	ST2 inh 35.0%
N#CC1=C(N)Oc2c(c(=O)oc3ccccc23)C1c1ccc(F)cc1 (centres undefined)	none
COc1ccccc1CN1CCN(c2ccccc2OC)CC1	none
COCCNC(=S)NC[C@H]1C[C@@H]2CCN1C[C@@H]2CN1CCC(C)CC1	none
COc1cccc(C2N(c3ccccn3)C(=O)C3CCCN32)c1 (centres undefined)	none
CSc1ccc(-c2ccc3n(c2=O)C[C@H]2C[C@@H]3CN(C(=O)c3ccncc3)C2)cc1	none
Cc1o[nH]c(=O)c1CC(N)C(=O)O (centres undefined)	none
C[Se]C[C@H](N)C(=O)O	none
COc1ccc(N2CCN(Cc3ccc(Cl)cc3Cl)CC2)cc1	ST2 inh 36%
COCCNC(=S)NC[C@H]1C[C@@H]2CCN1C[C@@H]2CN1CCC[C@@H]1COC	none
Clc1ccc(CN2CCN(c3ccccc3)CC2)c(Cl)c1	ST2 inh 91%
Nc1cc2nc3ccccc3nc2cc1O	ST2 inh 56%
O=C(c1cccnc1)C1CCCN(Cc2cc3n(n2)CCCNC3)C1 (centres undefined)	none
O=S1(=O)N(Cc2cccc(F)c2)CCCN1Cc1cccc(F)c1	none
N#CC1=C(N)Oc2n[nH]c(C(F)(F)F)c2C1c1ccc(F)cc1 (centres undefined)	none
COC(=O)C(CCSC)NC(=O)c1cn(C2CCCCC2)nn1 (centres undefined)	none
CCn1ccc(C(=O)N2CCN(C)C3(CCN(C)CC3)C2)cc1=O	none
O=[N+]([O-])c1ccc(N2CCN(Cc3ccc(Cl)cc3)CC2)cc1	none
c1ccc(CN2CCN(c3ccccc3)CC2)cc1	none
CCN1CCN(Cc2ccc(OC)c(C)c2)CC1	none
COc1ccc(CN2CCN(c3ccccc3)CC2)c(OC)c1	none
N#CC1=C(N)Oc2n[nH]c(-c3ccc(F)cc3)c2C1c1ccc(F)cc1 (centres undefined)	ST2 inh 32%
O=C(O)c1cccc2c1NC(C(=O)O)C1CC(Sc3ccccc3[N+](=O)[O-])C(Cl)C21 (centres undefined)	ST2 inh 96%
CN(N=O)c1ccc(O)c(O)c1	ST2 inh 69%
Cc1ccccc1N1CCN(Cc2ccc(Cl)cc2)CC1	none
COCCNC(=S)NC[C@H]1C[C@@H]2CCN1C[C@@H]2CN(C)CCc1ccccn1	none
CSCC(=O)N1C[C@@H]2C[C@H](C1)c1ccc(-c3ccccc3CN3CCOCC3)c(=O)n1C2	none
O=C(C1CC1)N1C[C@@H]2C[C@H](C1)c1c(-c3ccc(OC(F)(F)F)cc3)ccc(=O)n1C2	none
CCc1ccc(CN2CCN(c3ccccc3OC)CC2)cc1	ST2 inh 97.0%
Fc1ccc(N2CCN(Cc3ccc(F)c(Br)c3)CC2)cc1	none
COc1ccc(CN2CCN(c3ccc(F)cc3)CC2)c(OC)c1	none
Cn1nc(-c2cccs2)cc1[C@H]1CN2CC[C@H]1C[C@@H]2CNC(=O)N1CCOCC1	none
CSc1ccc(-c2ccc3n(c2=O)C[C@H]2C[C@@H]3CN(C(=O)c3cccs3)C2)cc1	none
COc1ccc(N=Cc2cc3c(cc2O)OC(N)=C(C#N)C3c2ccco2)cc1 (centres undefined)	ST2 inh 30%
Nc1c2c(nc3ccccc13)CCCCC2	none
COc1ccc(OCC(=O)N2CCCN(C)C3(CCN(C)CC3)C2)cc1	none
CC[C@H]1CN2CC[C@H]1C[C@@H]2CNC(=S)Nc1cc(C)cc(C)c1	none
CC(=O)NCCNC(=O)[C@H]1CN2CCC1C[C@@H]2Cn1cc(-c2cccc(N)c2)nn1 (some centres undefined)	none
O=[N+]([O-])c1ccc(N2CCN(Cc3ccc(F)c(Br)c3)CC2)cc1	ST2 inh 31%
Cc1cc(Cl)ccc1C(=O)C1CCCN(C2CSCCSC2)C1 (centres undefined)	none
COc1ccc(CN2CCN(CCO)CC2)cc1C	none
CCOc1cc(C(c2c(O)c3ccccc3oc2=O)c2c(O)c3ccccc3oc2=O)ccc1O	none
CN(C)c1ccc(CN2CCN(c3ccc(F)cc3)CC2)cc1	ST2 inh 38%
CC(C)(C)C(=O)N1C[C@@H]2C[C@H](C1)c1ccc(-c3cccc(C(F)(F)F)c3)c(=O)n1C2	none
CSc1ccc(-c2ccc(=O)n3c2[C@@H]2C[C@@H](CN(C(=O)c4ccc(C#N)cc4)C2)C3)cc1	none
O=C(c1ccncc1)N1C[C@@H]2C[C@H](C1)c1ccc(-c3ccc(Cl)cc3)c(=O)n1C2	none
O[C@@]12C[C@@H]([C@H]3CO[C@@H]1O3)n1c(nc3ccccc31)N2	none
COc1ccc(N2CCN(Cc3ccc(OC)c(C)c3)CC2)cc1	ST2 inh 36%
O=[N+]([O-])c1ccc(CN2CCN(c3ccc(Cl)cc3)CC2)cc1	none
Cc1ccc(CN2CCCN(CC(=O)NC(C)C)S2(=O)=O)cc1	none
C#C[C@H]1CN2CC[C@H]1C[C@@H]2CNC(=S)Nc1ccc(C)cc1Br	none
COc1ccccc1C(=O)Nc1cccc(N2CCC(NC(C)Cc3cncs3)CC2)c1 (centres undefined)	none
Fc1ccc(CN2CCN(c3ccccc3)CC2)c(F)c1	none
CN1CCc2nc(N)c(C#N)c(-c3ccc(Br)cc3)c2C1	ST2 inh 34.0%
COc1ccccc1N1CCN(Cc2cccc(Cl)c2)CC1	none
COc1cccc(CN2CCN(c3ccccc3Cl)CC2)c1	none
CN1CCN(Cc2ccc(F)c(Br)c2)CC1	none
O=C(Cc1ccccc1)Nc1ccc2n(c1=O)C[C@H]1C[C@@H]2CN(C(=O)c2ccccn2)C1	none
CCNC(=O)NC[C@H]1C[C@@H]2CCN1C[C@@H]2c1cc(-c2cccs2)nn1C	none
O=[N+]([O-])c1ccc(N2CCN(Cc3ccc(O)cc3)CC2)cc1	none
Cc1ccc(CN2CCN(c3ccc(Cl)cc3)CC2)cc1	none
Cn1nc(-c2ccco2)cc1[C@H]1CN2CC[C@H]1C[C@@H]2CNC(=O)c1ccc2c(c1)OCO2	none
Fc1ccc(CN2CCN(c3ccccc3Cl)CC2)cc1	none
O=C1C2CCCN2C(c2ccc(Br)cc2)N1c1ccccn1 (centres undefined)	none
C#C[C@H]1CN2CC[C@H]1C[C@@H]2CNC(=S)Nc1cccc(C(=O)OC)c1	none
Fc1cnccc1-c1cccc2c1CCNC2	none
COc1cccc(N2CCN(Cc3ccc(Br)cc3)CC2)c1	none
CCNC(=O)NC[C@H]1C[C@@H]2CCN1C[C@@H]2c1cc(-c2ccc(OC)cc2)nn1C	none
Fc1ccc(CN2CCN(c3ccccc3)CC2)cc1	none

From PubChem
